HP1b chromo inh: inhibitors of HP1-beta chromodomain binding to methylated histone tails; P83916; Potency, µM (doses to about 114 µM), for inactives: at the highest dose activity change, negative = inhibition, hits mostly inhibitors; AlphaScreen HP1-beta / biotin-H3K9me3 peptide binding; hit rate 0.56% among 390,000; also: nearly all actives have a fitted effect of over 70% in size
Target sequence (P83916 whole entry, looked up): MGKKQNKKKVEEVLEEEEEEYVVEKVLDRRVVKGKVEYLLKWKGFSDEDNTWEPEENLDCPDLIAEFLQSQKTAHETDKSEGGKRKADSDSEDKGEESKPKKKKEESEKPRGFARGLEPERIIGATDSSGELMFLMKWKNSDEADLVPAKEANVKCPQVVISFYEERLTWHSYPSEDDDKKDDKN
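HP1-beta protein (50 nM final) preincubated 30 min at room temperature with biotinylated H3(1-18)K9me3 peptide (50 nM) in PBS pH 7.4, 0.01% Tween-20, then compound added for 30 min. AlphaScreen streptavidin donor/nickel chelate acceptor beads (10 ug/mL final), 30 min dark, luminescence read.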
BAZ2B inh: blocks human BAZ2B; AlphaScreen BAZ2B-H3K14Ac peptide displacement; AID 504333; Potency, µM (highest dose often 114 µM), inactives show at the top dose activity change, negative = inhibition, actives largely listed as inhibitors; hit rate 4.4% among 360,000; Q9UIF8; also: % is scaled to controls: 0 for no effect and ±100 for the full control effect; nearly all actives have a fitted effect of over 60% in size
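AlphaScreen displacement of biotin-H3(5-23)K14Ac peptide (50 nM final) from BAZ2B (50 nM final) in PBS pH 7.4, 0.01% Tween-20; complex preformed 30 min RT, then compounds (top 110 uM) 30 min RT, beads 20 min dark.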
GLS inhibitor: blocks human kidney-isoform glutaminase activity. GLS enzymatic activity, qHTS titration. O94925. hit rate 0.21% among 410,000. Potency, µM (highest dose often 45.5 µM), for the others: top-dose activity change, negative = inhibition, most hits filed as inhibitors; also: % is scaled to controls: 0 for no effect and ±100 for the full control effect
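hKGA; 45 mM KH2PO4 pH 8.2 + 0.02% Tween-20; cpd via pin tool; 1 mM Gln soln; GluOx/HRP/Amplex Red; RT 30 min; fluor. t0 & final.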
G9a block: G9a (human) methyltransferase inhibition; hit rate 8.8% among 350,000; G9a H3K9 monomethylation, AlphaScreen, 2 h; Q96KQ7; Potency, µM (titrated, usually from 102 µM), for inactives: at the top dose activity, negative = inhibition, most hits filed as inhibitors; also: % is scaled to controls: 0 for no effect and ±100 for the full control effect; nearly all actives have a fitted effect of over 75% in size
Target sequence (Q96KQ7 913-1193 limits assumed): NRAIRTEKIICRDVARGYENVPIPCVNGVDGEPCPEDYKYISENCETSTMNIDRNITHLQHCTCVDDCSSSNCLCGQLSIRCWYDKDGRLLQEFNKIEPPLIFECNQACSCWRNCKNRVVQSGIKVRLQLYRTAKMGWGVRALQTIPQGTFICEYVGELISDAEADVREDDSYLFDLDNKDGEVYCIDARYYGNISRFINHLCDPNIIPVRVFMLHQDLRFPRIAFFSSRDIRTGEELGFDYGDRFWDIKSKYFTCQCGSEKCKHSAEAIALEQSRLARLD
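Step 1: enzyme (final 20 nM) with compound, 15 min RT. Step 2: substrate peptide 500 nM and SAM 20 uM, 2 h RT. Step 3: anti-H3K9me1 antibody and AlphaScreen beads, 10 min, then plate read.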
JMJD2A Tudor: JMJD2A Tudor domain (human) inhibition; AlphaScreen JMJD2A-Tudor / H3K4me3 peptide binding; O75164; hit rate 4.4% among 390,000; Potency, µM (doses to about 114 µM), without a hit: top-dose activity change, negative = inhibition, hits mostly inhibitors; also: % is scaled to controls: 0 for no effect and ±100 for the full control effect; nearly all actives have a fitted effect of over 50% in size
* hit, by the source's call; ? = inconclusive; nt = no result given; [ ] = dose if it differs, or a comment. Shown are actives, neighbours in structure and some others; about 10% of the full set was active somewhere. Calls follow the shape of the dose curve; as a rule, active = well fitted curve in the direction sought with a large enough effect; inconclusive = small, poorly fitted or top-dose-only effect, or another doubt; inactive = no such curve, though single readings can be large; an effect the other way counts as inactive or inconclusive. Potency is read from the fitted curve at half-maximal effect.

SMILES | HP1b chromo inh | BAZ2B inh | GLS inhibitor | G9a block | JMJD2A Tudor
CCC(=O)N1c2ccc(S(=O)(=O)CCC(=O)NCc3ccccc3OC)cc2CC1C (stereo not drawn) | 9% | nt | 10% | ? | -15%
Cc1cc(C)n(CCNC(=O)CC2C(=O)NCCN2Cc2ccccc2C(F)(F)F)n1 (stereo not drawn) | -26% | -1% | 17% | 45µM* | -21%
COc1cccc(CNC(=O)CSc2cc(C)[nH]c(=O)n2)c1 | 9% | -4% | -18% | -3%[59 µM] | -12%
Cc1ccoc1C(=O)NCCNc1ccc(Cl)cc1[N+](=O)[O-] | ? | 45µM* | 2% | 18µM* | ?
Cc1cccc(N2C(=O)C(O)=C(C(=O)c3cccs3)C2c2cccc(Oc3ccccc3)c2)n1 (stereo not drawn) | 19% | ? | 7% | 50µM* | -33%
Cc1cc(C(=O)N/N=C/c2cccc([N+](=O)[O-])c2)c(C)o1 | 31% | -27% | 0% | 27% | -18%
CC1(C)CC(NC(=O)c2cccc(S(=O)(=O)N(Cc3ccccc3)c3ccccc3)c2)CC(C)(C)N1 | -10% | -4% | -4% | -27% | -20%
COc1ccc(C)cc1Nc1n[n+](C)c(-c2ccc(O)cc2O)s1 | 47% | -28% | 10% | 18µM* | -17%
O=c1c2cc(NC(=S)NCc3ccccn3)ccc2nc2n1CCCCC2 | 20% | ? | 19% | 40µM* | -35%
COc1ccccc1NC1=C(N2CCCCC2)C(=O)c2ccccc2C1=O | ? | 32µM* | 16% | 6.3µM* | 40µM*
O=C(/C(=C(\[O-])c1ccccc1)[n+]1ccc2ccccc2c1)c1ccccc1 | 24% | -31% | 11% | -16%[59 µM] | -15%
CC(=O)c1ccccc1OCCCCN1CCCCC1 | ? | ? | -1% | 25µM* | 25µM*
O=C(Nc1cc(C2CC2)nn1-c1ccccc1)c1ccc(F)cc1 | 41% | nt | 3% | nt | -19%
Cc1cc(NS(=O)(=O)c2ccc(Nc3nc(-c4sc(N)nc4C)cs3)cc2)no1 | ? | ? | ? | -10%[12.7 µM] | 56µM*
Cc1nc(S(=O)(=O)N2CCOCC2)c(C#N)c(C)c1Cl | 2% | -25% | 3% | 81%[59 µM] | 79µM*
Cc1ccc2[nH]c3c(c2c1)CN(C(=O)CN1CCCc2ccccc21)CC3 | ? | -14% | 2% | 3.2µM* | 28µM*
CC1CCN(C(=O)CSc2nc3ncccc3[nH]2)CC1 | -2% | -7% | 7% | 1%[0.0925 µM] | -5%
COc1ccc(/C=C2\Oc3cc(OCC(N)=O)ccc3C2=O)cc1OC | 37% | 2% | 1% | -9% | -12%
CCC(NC(=O)Nc1cc(C)on1)(C(F)(F)F)C(F)(F)F | 59% | 1% | -1% | 0% | -4%
Clc1ccc(N=c2ssnc2Cl)cc1 | ? | 40µM* | 78% | 1.6µM* | 50µM*
O=C1C(=C(I)I)c2ccccc2-c2ccccc21 | 56µM* | nt | 6% | nt | 25µM*
CN(C)CCCNC(=O)c1ccc(/C=N/O)nc1 | -31% | 10% | 0% | -5% | 1.4µM*
COC(=O)c1ccc(N=Nc2ccccc2)cc1 | ? | 13µM* | -1% | 40µM* | ?
c1ccc(NN=C2c3ccccc3-c3ccccc32)cc1 | 3% | nt | -10% | nt | -27%
Cc1ccc(C(=O)CC(C(=O)O)n2cccn2)cc1 (stereo not drawn) | 34% | 7% | 4% | 50µM* | -13%
SMILES | HP1b chromo inh | BAZ2B inh | GLS inhibitor | G9a block | JMJD2A Tudor
Cc1sc2ncnc(Sc3ccccc3C(=O)O)c2c1C | 9% | -9% | 5% | -15%[59 µM] | -5%
S=C(NCCN1CCOCC1)Nc1ccc(-c2nc3ccccc3[nH]2)cc1 | 8% | -26% | 25% | 45µM* | -18%
COc1ccc(NS(=O)(=O)c2ccc3c(c2)CCC(=O)N3)cc1 | nt | nt | nt | nt | -13%
CN1CC[C@@]2(CCCN(C(=O)c3cccn3C)C2)C1 | nt | nt | nt | -5%[12.7 µM] | nt
COc1ccc(N2CCN(CCCNC(=O)CN3CCN(Cc4ccccc4C)C3=O)CC2)cc1 | ? | 32µM* | 54% | ? | ?
CN(Cc1cn(-c2ccccc2)nc1-c1cc2ccccc2o1)C(=O)CCC(=O)O | -23% | -22% | -6% | -1% | 32µM*
COc1ccc(C2=CCCCCC2)cc1OC | nt | nt | -3% | nt | nt
CC1C(=O)NN=C1c1ccc([N+](=O)[O-])cc1 (stereo not drawn) | 17% | nt | 18% | nt | -16%
Cc1cc(C)nc(SCC(=O)c2ccc(C)c(C)c2)n1 | 49% | -4% | 7% | 37% | 14%
CCOc1ccc(C(=O)OCC(=O)Nc2cccnc2Cl)cc1OCC | 28% | nt | 3% | nt | -7%
Cc1ccc(C2c3[nH]c4ccccc4c3CCN2C(=O)CCc2ccccc2)cc1 (stereo not drawn) | 0%[57 µM] | ? | 2% | -31%[59 µM] | ?
COc1ccc(OC)c(NC(=O)NC2(C(F)(F)F)Oc3ccccc3O2)c1 | 14% | -2% | 7% | 7.9µM* | -18%
O=C(Nc1cccc2ccccc12)c1ccc2sc([C@@H]3O[C@H](CO)[C@H](O)[C@H](O)[C@H]3O)nc2c1 | nt | nt | -16% | nt | nt
COc1cccc(N2CCN(S(=O)(=O)c3ccc(-n4cnnn4)cc3)CC2)c1 | 29% | -3%[57.1 µM] | -15% | -11% | 2%
CCNc1ncc2nc(C)c(=O)n(C)c2n1 | nt | nt | nt | 8%[0.501 µM] | nt
Cc1ccc(/C=C2\SC(=S)N(c3cccnc3)C2=O)o1 | 9% | ? | 4% | ? | -18%
O=c1[nH]nc(Cc2ccccc2)c2ccccc12 | 20% | 7% | -12% | -4%[59 µM] | -4%
COc1ccc(CCN2C(=O)CCC2(C)c2nnnn2-c2ccc3c(c2)OCCO3)cc1OC (stereo not drawn) | nt | nt | -1% | nt | nt
COC(=O)c1cc2oc3ccccc3c2n1Cc1c(F)cccc1Cl | 37% | 6% | 3% | 13%[59 µM] | -17%
O=C(NCCC1=CCCCC1)c1ccc2c(=O)n3nc(Nc4ccccc4)sc3nc2c1 | 13% | 1% | -6% | 3%[59 µM] | -24%
O=c1c2cn[nH]c2[nH]c(=S)n1-c1ccccc1 | 5% | -4% | 8% | 8.9µM* | 79µM*
CCOc1ccc(N2C(=O)C3C(c4ccccc4F)NN(C(=O)c4ccc(C)cc4)C3C2=O)cc1 (stereo not drawn) | 24% | -9% | 3% | 50µM* | -20%
CCOC(=O)c1c(NC(=O)C2CCCO2)sc(C(=O)OC(C)(C)C)c1C (stereo not drawn) | ? | 6% | -16% | 3.5µM* | ?
O=C(Nc1nc(-c2ccccn2)cs1)c1cccc(S(=O)(=O)N2CCOCC2)c1 | 0% | 28µM* | -1% | ? | 50µM*
O=C(NCCCN1CCOCC1)c1c(O)c2ccccc2[nH]c1=O | 56% | -10% | 2% | 50µM* | -23%[57.1 µM]
O=C(CSc1ncnc2nc[nH]c12)c1ccc2ccccc2c1 | 17% | -22% | 2% | -12%[59 µM] | 79µM*
